PubChem BioAssay
A number with no mark means an inactive call. No rule for the calls is given here.

Tested on: Botulinum neurotoxin type F light chain protease (Clostridium botulinum)
Assay: Clostridium botulinum type F light chain protease inhibitors, microsphere substrate cleavage, validation (AID 588459)
Conditions: multiplex microsphere protease substrate cleavage assay, flow cytometry; at 10 µM; active compounds read high

Point of comparison: `C[C@]12CC[C@H]3[C@@H](CCC4=CC(=O)CC[C@@]43C)[C@@H]1CC[C@@H]2C(=O)CO`, inhibition 3.9%. Against it:
- COC(=O)C1=CN(Cc2cccs2)C=C(C(=O)OC)C1c1cccc(Cl)c1 — lower, -4.5%
- C=CCn1c(SCC(=O)NC2CCCCC2)nc2ccccc2c1=O — lower, -0.1%
- O=C(O)CCn1c(=S)n(CCC(=O)O)c2ccccc21 — lower, 2.7%
- COc1ccc2c(C=O)cn(C)c2c1 — lower, 1.9%
- COc1cc(NC(=O)N[C@@H](Cc2ccccc2)C(=O)O)cc(OC)c1 — lower, 1.2%

Target: Botulinum neurotoxin type A (Clostridium botulinum) (UniProt P0DPI0)
Sequence (P0DPI0 whole entry, looked up): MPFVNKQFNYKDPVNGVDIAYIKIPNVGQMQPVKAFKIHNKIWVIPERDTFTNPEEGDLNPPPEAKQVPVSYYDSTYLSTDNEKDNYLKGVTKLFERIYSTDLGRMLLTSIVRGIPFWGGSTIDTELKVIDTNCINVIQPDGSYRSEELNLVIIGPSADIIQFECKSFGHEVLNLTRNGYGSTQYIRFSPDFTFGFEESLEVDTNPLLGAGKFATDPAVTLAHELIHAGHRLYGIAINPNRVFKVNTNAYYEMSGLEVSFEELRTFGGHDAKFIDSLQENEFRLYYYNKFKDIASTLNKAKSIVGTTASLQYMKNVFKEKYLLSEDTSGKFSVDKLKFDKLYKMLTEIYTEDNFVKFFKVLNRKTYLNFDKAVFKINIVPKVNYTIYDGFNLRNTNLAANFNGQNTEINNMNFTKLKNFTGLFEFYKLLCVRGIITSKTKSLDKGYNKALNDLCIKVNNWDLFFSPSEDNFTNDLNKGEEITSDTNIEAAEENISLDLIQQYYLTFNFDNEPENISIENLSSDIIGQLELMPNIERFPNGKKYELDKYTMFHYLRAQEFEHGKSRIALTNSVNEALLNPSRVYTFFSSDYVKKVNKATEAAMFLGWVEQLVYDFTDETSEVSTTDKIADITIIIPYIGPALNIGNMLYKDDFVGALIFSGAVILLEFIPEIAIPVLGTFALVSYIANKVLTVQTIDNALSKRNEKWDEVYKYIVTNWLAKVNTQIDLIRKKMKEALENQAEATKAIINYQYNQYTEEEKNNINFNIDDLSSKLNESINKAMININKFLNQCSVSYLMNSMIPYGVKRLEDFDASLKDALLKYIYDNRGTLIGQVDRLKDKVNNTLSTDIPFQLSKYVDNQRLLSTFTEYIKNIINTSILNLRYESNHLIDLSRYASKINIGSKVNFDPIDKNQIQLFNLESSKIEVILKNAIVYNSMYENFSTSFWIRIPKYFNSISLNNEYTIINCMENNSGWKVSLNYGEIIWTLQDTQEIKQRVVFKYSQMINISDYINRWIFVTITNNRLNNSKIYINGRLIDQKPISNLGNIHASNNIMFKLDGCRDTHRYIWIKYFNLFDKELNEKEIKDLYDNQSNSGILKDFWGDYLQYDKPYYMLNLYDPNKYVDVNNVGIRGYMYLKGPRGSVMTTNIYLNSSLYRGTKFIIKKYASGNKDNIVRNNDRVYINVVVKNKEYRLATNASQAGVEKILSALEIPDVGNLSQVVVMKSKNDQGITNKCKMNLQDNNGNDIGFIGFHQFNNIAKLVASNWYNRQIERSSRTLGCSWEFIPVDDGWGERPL
Assay: BoNT/A light chain protease inhibitors, biochemical, multiplex microsphere flow cytometry, validation set (AID 588460)
Conditions: at 10 µM, active compounds read high

Point of comparison: `COc1ccc2c(c1)c(=O)oc1cc3occ(C(C)(C)C)c3cc12`, inhibition 1.4%. Against it:
- CCOc1ccc(CCn2c(-c3ccco3)nc3ccccc3c2=O)cc1OCC — lower, -0.4%
- CCOC(=O)c1oc2cc(OCC(N)=O)ccc2c(=O)c1-c1ccc(OC)c(OC)c1 — lower, 1.1%
- Cc1cccc(Nc2ncccc2C(=O)O)c1C — lower, -1.6%
- CO[C@@]1(NC(=O)Cc2cccs2)C(=O)N2C(C(=O)O)=C(COC(N)=O)CS[C@@H]21 — the same, 1.4%
- CCNC(=S)N1CCN(CCN2C(=O)c3cccc4cccc(c34)C2=O)CC1 — higher, 3.7%
- NC12CC3CC(C1)CC(O)(C3)C2 — lower, -0.4%
- NC(N)=N/N=C/c1ccc(OS(=O)(=O)c2ccccc2)cc1 — lower, -1.5%
- CC(C)(Oc1ccc(CCNC(=O)c2ccc(Cl)cc2)cc1)C(=O)O — lower, 0.1%
- COc1ccc(C(=O)NCc2cccnc2)cc1 — lower, 0%
